D2 ag-1: agonists of human D2 dopamine receptor (beta-arrestin); P14416; DiscoveRx PathHunter D2 beta-arrestin, luminescence, 90 min; 100% = 57 uM dopamine signal; activation, % (no concentration beside the values); hit rate 0.084% among 360,000; in the data active = activation above about 40%
Target sequence (P14416 whole entry, looked up): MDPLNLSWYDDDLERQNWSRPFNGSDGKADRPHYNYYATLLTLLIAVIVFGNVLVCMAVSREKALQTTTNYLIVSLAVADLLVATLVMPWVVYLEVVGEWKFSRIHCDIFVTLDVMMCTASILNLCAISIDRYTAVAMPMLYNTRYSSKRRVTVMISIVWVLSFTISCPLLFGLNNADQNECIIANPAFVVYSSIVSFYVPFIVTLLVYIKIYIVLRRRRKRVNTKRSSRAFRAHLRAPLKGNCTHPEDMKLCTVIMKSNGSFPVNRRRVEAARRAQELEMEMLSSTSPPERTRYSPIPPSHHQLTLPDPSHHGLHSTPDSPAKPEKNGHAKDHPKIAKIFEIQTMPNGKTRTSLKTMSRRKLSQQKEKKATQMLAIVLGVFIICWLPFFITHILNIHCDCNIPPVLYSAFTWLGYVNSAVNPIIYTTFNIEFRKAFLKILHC
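Agonist mode: compounds alone added to overnight-plated D2 PathHunter cells for 90 min at 37 C, with 57 uM final dopamine (EC100) defining full response. Beta-arrestin recruitment detected by chemiluminescent reagent, read after 1 h at ambient temperature.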
D2 PAM-1: positive allosteric modulators of human D2 dopamine receptor | P14416 | potentiation, % at 10 µM | HEK293 T-REx D2, calcium flux, EC20 dopamine potentiation | hit rate 0.34% among 340,000;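 active = potentiation over 3 SD above the plate norm, cut at about 30% in these data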; note: 0% is about no effect
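Tetracycline-induced HEK293 T-REx cells force-coupled to calcium signalling expressed D2; compounds were pin-added after a 10 s baseline, read kinetically 180 s, then an EC20 dopamine challenge followed with a further 180 s calcium read.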
D2 antagonist: antagonists of human D2 dopamine receptor; P14416; HEK293 TREx D2 cells, calcium flux, dopamine EC80; inhibition, % at 10 µM; hit rate 2% among 340,000; AID 485344; in the data active = inhibition above about 30%; inactive = below that, where a call was filed; note: 0% is about no effect
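Tetracycline-induced HEK293 T-REx cells expressing D2 force-coupled to calcium signalling were dye-loaded, exposed to compound for 180 s, then challenged with an EC80 of dopamine; calcium flux was followed kinetically for a further 180 s.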
D2 ag-2: activates the human D2 dopamine receptor. hit rate 0.53% among 340,000. activation, % at 2 µM. HEK293 T-REx D2 cells, calcium flux agonist mode;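 active = activation over 3 SD above normal in the single-dose calcium agonist read, cut at about 30% in these data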; note: 0% is about no effect
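Calcium-flux readout, 1 cycle/sec over 180 s following compound pin transfer, in inducible HEK293 Trex D2 cells (force-coupled); dopamine controls included. Positive calcium responses during this window marked compounds as potential agonists.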
D2 PAM-2: potentiates the human D2 dopamine receptor allosterically | P14416 | potentiation, % (no concentration beside the values) | DiscoveRx D2 beta-arrestin cells, luminescence, 90 min; 100% = 57 uM dopamine signal | hit rate 0.23% among 360,000; in the data active = potentiation above about 50%
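PathHunter D2 cells, attached overnight at 37 deg C, received compound in DMSO plus dopamine at EC20 (50 nM final) for 90 min at 37 deg C. Beta-arrestin recruitment was read as luminescence after 1 h with detection reagent at ambient temperature.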
The depositor's hits bear a star; ? = inconclusive; · = not tested or not shown. Shown are actives, neighbours in structure and some others; about 2.4% of the full set was active somewhere.

SMILES	D2 ag-1	D2 PAM-1	D2 antagonist	D2 ag-2	D2 PAM-2
C=CC[C@@H](CC(=O)N(CCO)Cc1ccccc1)C(=O)NC[C@H](OC(=O)[C@@H](CC=C)Cc1ccc(F)cc1)c1ccccc1	-10.7	·	·	·	?
CCN(C/C=C/c1ccccc1OC)Cc1ccccc1	1.2	-29.7	80.0*	-0.4	-26.4
CC(NC(=O)c1cccc(S(=O)(=O)N(C)C)c1)C1CC2CCC1C2 (stereo not given)	-2.3	3.4	-12.8	-2.2	-7.5
CCC1C(=O)Nc2ccccc2N1C(=O)COc1ccccc1 (stereo not given)	0.1	1.0	5.7	0.5	2.8
CC(=O)N1CCN(Cc2nc3scc(-c4ccccc4)c3c(=O)[nH]2)CC1	-3.6	-0.5	·	·	-3.8
COc1ccc(C(=O)Oc2cc(N)n(S(=O)(=O)c3ccc(C)cc3)n2)cc1	-9.5	7.2	38.4*	0.8	-12.4
CC(C)(C)c1cc(C(F)(F)F)nc(SCCCNC(=O)c2ccco2)n1	2.3	13.2	35.6*	-1.3	-6.9
CCc1ccccc1NC(=O)C1=CC(c2ccc3c(c2)OCO3)=NS(=O)(=O)N1C	·	-8.2	·	0.3	·
CCOC(=O)N1CCN(Cc2nc3cc(NC(=O)c4ccc(F)cc4)ccc3n2C(C)C)CC1	·	14.7	·	·	·
COc1ccccc1CCNC(=O)CCn1c(=O)c2cccn2c2ccc(F)cc21	-5.1	1.0	7.2	-0.4	-3.4
OC(COc1ccccc1CNCc1cccnc1)CN1CCc2ccccc2C1 (stereo not given)	-2.9	-0.9	-12.0	0.0	-9.3
Cc1cc(C(=O)N2CCN(S(=O)(=O)c3ccccc3C#N)CC2)c(C)o1	-3.5	20.3	22.6	-0.2	-4.2
COc1cc(/C=C(\C#N)c2nc3ccccc3[nH]2)cc(OC)c1O	12.4	-2.2	9.0	35.6*	4.9
COc1ccc(C2C=C(c3ccc(Cl)cc3)Nc3nc(-c4ccc(Cl)cc4)nn32)cc1 (stereo not given)	·	-0.5	·	0.6	·
O=c1onc(-c2ccc(Cl)cc2Cl)n1-c1cccnc1	59.9*	11.7	5.1	0.4	59.3*
N#Cc1c(C(F)(F)F)cc(-c2ccccc2Cl)[nH]c1=O	2.0	2.3	44.4*	0.6	4.8
CCOc1ccc(C(N)=O)cc1OC	-3.4	58.4*	13.1	1.0	-23.2
CN(CCN1CCc2ccccc2C1)Cc1nc(-c2ccc3c(c2)OCO3)no1	4.0	-22.1	43.6*	0.2	-14.8
O=C(NCc1cccnc1)c1ccc(-c2ccccc2[N+](=O)[O-])o1	2.3	-19.6	85.3*	-2.2	-13.1
COc1ccc(C(CNC(=O)c2cc3ccccc3o2)N2CCCCC2)cc1 (stereo not given)	-2.2	-20.0	66.6*	-0.2	-21.0
COc1ccc(CCN(C)CCCC(C#N)(c2cc(OC)c(OC)c(OC)c2)C(C)C)cc1OC (stereo not given)	-2.6	-26.0	45.3*	-2.1	-25.3
O=C(O)c1ccc(Cl)c(NC(=S)NC(=O)c2cccc(COc3ccccc3)c2)c1	2.0	12.5	36.0*	-0.6	-3.7
Cc1cc2nc(-c3ccccc3)c(Cc3ccccc3)n2c(C)c1Br	-6.2	·	·	·	-6.3
Cc1ccc(SCC(=O)Nc2cccc(C(=O)NC(C)(C)C)c2)cc1	-8.9	-5.5	-1.9	-0.5	-16.8
Cc1ccc(NS(=O)(=O)c2ccc(C)c(NC(=O)COc3ccccc3)c2)c(C)c1	-8.1	-4.5	66.6*	-1.5	-1.3
SMILES	D2 ag-1	D2 PAM-1	D2 antagonist	D2 ag-2	D2 PAM-2
CCOC(=O)C1CCN(C(=O)CCc2nc3ccccc3[nH]2)CC1	0.2	0.3	60.6*	0.0	-5.1
O=C(CN(Cc1cccs1)C(=O)CNS(=O)(=O)c1ccc(F)cc1)NCC1CCCO1 (stereo not given)	-6.7	2.8	0.4	0.0	-18.6
CC1(C(=O)NS(=O)(=O)c2ccccc2C(F)(F)F)CCN1C(=O)CC1CCCC1 (stereo not given)	6.4	·	·	·	0.6
CC1CCN(c2oc(-c3ccc(F)cc3)nc2C#N)CC1	3.4	1.4	3.4	-1.0	-8.5
CC1CCCCN1C(=O)CN1CCC(c2nc3ccc(Cl)cc3[nH]2)CC1 (stereo not given)	-3.5	-6.3	8.5	-0.7	-7.0
O=C(c1cc(COc2c(F)cccc2F)on1)N1CCC(c2ccccc2Cl)C1 (stereo not given)	-2.0	32.0*	-0.6	0.2	-14.2
COc1cc(/C=N/NC(=O)c2c(-c3ccccc3)noc2C)cc(OC)c1OC	7.3	-20.8	56.3*	-1.5	8.4
CCN(CC)c1ccc2cc(C(=O)Nc3ccccn3)c(=O)oc2c1	-0.2	4.6	1.7	39.4*	0.3
Cc1ccc(CN2CCN(C3CCN(S(=O)(=O)N(C)C)CC3)C(=O)C2=O)cc1	·	-3.8	·	0.6	·
CCCNC(=O)CSC1=N/C(=C/c2ccc(F)cc2)C(=O)N1CC	-1.9	8.9	35.0*	-0.4	-12.9
Cn1nnnc1SCC(=O)N1CCCc2ccccc21	-3.2	-5.3	40.6*	-0.5	-3.1
O=C(NCc1ccccn1)c1ccccc1-c1ccccc1	-0.2	-1.3	-8.8	-0.4	-13.1
CC/C(=N\NC(=O)c1nnn(-c2nonc2N)c1-c1cccs1)c1ccccc1	0.4	-2.2	0.2	-0.2	1.0
C=CCSc1nnc2c(n1)OC(c1cccnc1)N(C(C)=O)c1ccccc1-2 (stereo not given)	-3.3	2.5	-8.4	0.3	-14.0
O=C(NC(=S)N1CCOCC1)C12CCC3CC(CC(C3)C1)C2	-3.6	31.1*	-16.2	-1.4	-5.4
CN1CC[n+]2c(CN3C(=O)c4ccccc4C3=O)csc21	-1.3	3.3	45.2*	0.5	-2.7
O=C(CSCc1cnn(-c2ccccc2)c1-n1cccc1)NCc1cccc(Cl)c1	·	-6.5	·	0.4	·
COc1ccc(S(=O)(=O)N2CCCCCC2)cc1C(=O)N(C)Cc1c(F)cccc1Cl	0.7	16.7	-15.8	0.5	0.5
COc1cc2c(cc1OC)CN(CC(=O)NC(=O)NCc1ccccc1)CC2	-1.9	24.5	-0.3	1.8	-3.1
O=C(NCc1ccccc1Cl)NC(=O)c1ccccc1	0.8	-12.9	33.4*	-0.5	-3.0
Cc1ccc(C)c(N2CCN(CCCNC(=O)Cn3cccc3C(=O)c3ccccc3)CC2)c1	-1.9	-46.4	41.0*	0.5	-26.1
CCOC(=O)c1ccccc1NC(=O)N1CCC(CN2CCCCC2)CC1	·	-6.4	·	1.3	·
COc1ccc(NC(=O)CC2C(=O)N(c3ccc(C)cc3)C(=O)N2CCc2ccccc2)cc1 (stereo not given)	·	-7.2	·	-0.5	·
CC(C)Oc1ccc(CNC(=O)c2ccc3c(c2)N(C)CCS3)cc1	-0.9	-18.9	46.6*	2.2	-16.1
CC1(c2ccccc2)NC(=O)N(CC(=O)N2CCOCC2)C1=O (stereo not given)	-3.4	-3.2	0.3	-0.4	-15.9
CN(C)CCCN1c2ccccc2Sc2ccccc21	-9.6	·	·	·	-35.1
COc1ccc(OC)c2sc(NC(=O)C3CC3)nc12	-3.9	-20.9	64.9*	0.8	-4.7
O=C1CC(c2ccccc2)CC(=NCCO)/C1=C(\O)CCCN1C(=O)c2ccccc2C1=O (stereo not given)	1.5	50.9*	2.4	-0.2	-0.4
